Screening results: PubChem BioAssay, National Center for Advancing Translational Sciences (NCATS)
BAZ2B block – qHTS Assay for Inhibitors of BAZ2B. Bromodomain adjacent to zinc finger domain protein 2B (Homo sapiens), Q9UIF8. AlphaScreen BAZ2B-H3K14Ac peptide displacement. Potency, µM (highest dose often 114 µM), inactives show at the top dose activity change, negative = inhibition, most hits filed as inhibitors. 4.4% of 360,000 active. AID 504333, 2011; note: % is set by controls: 0 for no effect and ±100 for the full control effect; nearly all actives have a fitted effect of over 60% in size
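BAZ2B 50 nM plus b-H3(5-23)K14Ac 50 nM, PBS pH 7.4/0.01% Tween-20, 30 min RT; compound added (max 110 uM), 30 min RT; streptavidin donor/Ni-chelate acceptor beads 10 ug/mL final, 20 min dark; AlphaScreen read.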
L3MBTL1 inh – qHTS Assay for the Inhibitors of L3MBTL1; AlphaScreen L3MBTL1–H3K9me1 peptide binding; Potency, µM (series often up to 57.1 µM), without a hit: at the top dose activity, negative = inhibition, most hits filed as inhibitors; 0.66% of 230,000 active; AID 485360, 2010; note: % is set by controls: 0 for no effect and ±100 for the full control effect; nearly all actives have a fitted effect of over 60% in size
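L3MBTL1 50 nM + b-AHA-H3(1-15)K9me1 75 nM, 30 min RT; compound added, 30 min RT; streptavidin donor/Ni-chelate acceptor beads 10 ug/mL each final, 30 min RT dark; AlphaScreen read.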
G9a inh – qHTS Assay for Inhibitors of Histone Lysine Methyltransferase G9a | Histone-lysine N-methyltransferase EHMT2 (Homo sapiens), Q96KQ7 | G9a H3K9 monomethylation, AlphaScreen, 2 h | Potency, µM (series often up to 102 µM), without a hit: top-dose activity, negative = inhibition, usual class: inhibitors | 8.8% of 350,000 active | AID 504332, 2011; note: % is set by controls: 0 for no effect and ±100 for the full control effect; nearly all actives have a fitted effect of over 75% in size
Target sequence (Q96KQ7 913-1193 limits assumed): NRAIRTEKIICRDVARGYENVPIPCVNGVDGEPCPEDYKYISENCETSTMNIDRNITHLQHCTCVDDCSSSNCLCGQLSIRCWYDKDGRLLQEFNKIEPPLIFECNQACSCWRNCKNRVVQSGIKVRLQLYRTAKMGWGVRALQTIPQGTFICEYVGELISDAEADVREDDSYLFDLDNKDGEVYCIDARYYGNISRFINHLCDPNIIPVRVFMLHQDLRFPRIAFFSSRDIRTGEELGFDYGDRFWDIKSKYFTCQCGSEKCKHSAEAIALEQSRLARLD
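G9a (20 nM) was preincubated 15 min with compound, then reacted 2 h at room temperature with 500 nM biotin-H3K9 peptide and 20 µM SAM. Monomethyl-H3K9 detected by AlphaScreen using anti-H3K9me1 antibody.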
HP1b chromo inh – HTS for Inhibitors of HP1-beta Chromodomain Interactions with Methylated Histone Tails; Chromobox protein homolog 1 (Homo sapiens), P83916; 0.56% of 390,000 active; AID 540317, 2011; AlphaScreen HP1-beta / biotin-H3K9me3 peptide binding; Potency, µM (titrated, usually from 114 µM), without a hit: top-dose activity change, negative = inhibition, actives largely listed as inhibitors; note: nearly all actives have a fitted effect of over 70% in size
Target sequence (P83916 whole entry, looked up): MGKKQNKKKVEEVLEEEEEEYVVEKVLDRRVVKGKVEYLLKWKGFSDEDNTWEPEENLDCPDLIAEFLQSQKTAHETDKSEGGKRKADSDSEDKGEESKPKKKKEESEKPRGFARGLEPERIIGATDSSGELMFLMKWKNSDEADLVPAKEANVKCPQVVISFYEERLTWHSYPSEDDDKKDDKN
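AlphaScreen: HP1-beta (50 nM) preformed 30 min with biotin-H3(1-18)K9me3 peptide (50 nM) in PBS pH 7.4, 0.01% Tween-20. Compound added for 30 min at RT, then streptavidin donor/nickel chelate acceptor beads (10 ug/mL) for 30 min.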
JMJD2A Tudor – qHTS Assay for Inhibitors of JMJD2A-Tudor Domain; Lysine-specific demethylase 4A (Homo sapiens), O75164; AlphaScreen JMJD2A-Tudor / H3K4me3 peptide binding; Potency, µM (highest dose often 114 µM), for inactives: top-dose activity change, negative = inhibition, usual class: inhibitors; 4.4% of 390,000 active; AID 504339, 2011; note: % is set by controls: 0 for no effect and ±100 for the full control effect; nearly all actives have a fitted effect of over 50% in size
Sfp PPTase inh – qHTS Assay for Inhibitors of Bacillus subtilis Sfp phosphopantetheinyl transferase (PPTase); 4'-phosphopantetheinyl transferase ffp (Bacillus subtilis), Q9F4F7; Biochemical Sfp PPTase activity, qHTS; Potency, µM, for the others: largest response in the series, negative = inhibition, actives largely listed as inhibitors; 3.5% of 310,000 active; AID 1490, 2009;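 note: the enzyme is Sfp with the accession as filed and its product quenches rhodamine fluorescence; 0% = enzyme reaction without inhibitor and -100% = no enzyme wells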
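With Hepes-Na pH 7.6 buffer containing 10 mM MgCl2, Sfp (15 nM) modified BHQ-2-YbbR (12.5 uM) using rhodamine-CoA (5 uM). Two reads 30 minutes apart at 525/598 nm yielded each well's rate.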
* = called active by the depositor; u = inconclusive; x = no result given; [ ] = remark or other dose. Rows were chosen to be rich in hits. Some 12% of all compounds tested hit in one or more screens of this group. Calls come from the whole dose curve; as a rule, active = well fitted curve in the direction sought with a large enough effect; inconclusive = small, poorly fitted or top-dose-only effect, or another doubt; inactive = no such curve, though single readings can be large; an effect the other way counts as inactive or inconclusive. Potency is the fitted concentration of half-maximal effect.

SMILES	BAZ2B block	L3MBTL1 inh	G9a inh	HP1b chromo inh	JMJD2A Tudor	Sfp PPTase inh
CC(NS(=O)(=O)c1cccc(C(=O)N(C)Cc2ccc(N3CCOCC3)cc2)c1)c1ccccc1 (stereo unspecified)	x	x	x	38%	-23%	x
COc1cccc(CN(C)CC(O)COc2cc(Cl)ccc2Cl)c1 (stereo unspecified)	56µM*	x	-17%	u	6.3µM*	-17%
NCCCCc1cn(CC(=O)N2CCNCC2)nn1	-20%	5%	u	10%	-12%	9%
CCOC(=O)C1CCCN(Cc2ccc(OCC)cc2)C1 (stereo unspecified)	u	x	8.9µM*	u	20µM*	-26%
O=C(NCc1ccco1)Nc1cccc(-c2ccccc2)c1	x	x	x	7%	-24%	x
COc1cc2cc3c(N)c(C(=O)NCc4ccco4)sc3nc2cc1OC	-4%	-2%	28µM*	30%	-22%	-15%
NNc1nc2c(Cl)c(Cl)ccc2s1	50µM*	-3%	u	-34%	10µM*	-4%
O=C(NCCc1ccccc1)C1CCN(C2CCN(C(=O)CC3=CCCCC3)CC2)CC1	0%	-9%	13%	60%	-5%	15%
C/C(=N\Nc1nc2ccccc2[nH]1)c1ccc(C)o1	45µM*	-8%	3%[59 µM]	-25%	u	14%
Cc1ccc(O/C=C2/Nn3c(nnc3-c3cc(-c4ccccc4)n[nH]3)S2)cc1	x	x	x	7%[57 µM]	-15%[57.1 µM]	x
COc1ccc(NC(=O)COC(=O)C2CC2)c(OC)c1	-5%	-11%	-9%[2.33 µM]	21%	0%	x
CCc1ccc(OCc2nnc(SCCN3CCOCC3)n2CC)cc1	x	-3%	7.1µM*	u	3.2µM*	-21%
CCCOc1ccc2nc(C)c(CCC)c(SC(=N)N)c2c1	u	-13%	40µM*	29%	u	u
COc1cccc(C2=Nn3c(nnc3-c3cc(OC)cc(OC)c3)SC2)c1	x	x	x	x	-19%	-24%
COc1ccc(Nc2nc3ccc(C)cc3nc2-n2nc(C)cc2C)cc1Cl	53%	x	70%[59 µM]	132%	81%	x
Cc1cccc(NC(=O)c2cc3n(n2)C(C(F)(F)F)CC(c2ccc4c(c2)OCO4)N3)c1 (stereo unspecified)	-3%	21%	-3%[12.7 µM]	21%	-21%	25%
Cc1ccc(C(=O)NCCc2ccc(S(N)(=O)=O)cc2)cc1-n1cnc2cccnc21	-21%	x	u	32%	6%	x
COc1cc(/C=N/Nc2ccccc2)ccc1OC(=O)c1cccs1	16%	20%	28µM*	23%	-13%	-8%
S=c1[nH]nc(C(c2ccccc2)C2CCCCC2)o1 (stereo unspecified)	-29%	-2%	45µM*	-13%	-11%	7%
Cc1cccc(N=C2NC(=O)/C(=C/C=C/c3ccco3)S2)c1C	22µM*	7.9µM*	18µM*	45µM*	40µM*	40µM*
CSc1nc2ccc(NC(=O)c3ccc(F)c(F)c3)cc2s1	-4%	8%	9%	34%	-1%	9%
O=C1C(Br)=Cc2cccc3cccc1c23	25µM*	x	u	-37%	u	-12%
COC(=O)CCC(NC(=O)c1cc(-c2ccc3c(c2)OCCO3)oc1C)C(=O)OC (stereo unspecified)	u	2%	u	-4%	-14%[57.1 µM]	35µM*
CC1CCN(S(=O)(=O)c2ccc(C(=O)Nc3nnc(C4CC4)o3)cc2)CC1	50µM*	x	26%	57%	1%	10%
O=C(/C=C/c1ccncc1)c1ccc2c(c1)OCCO2	-37%	-12%	50µM*	29%	-20%	-26%
CCOc1ccc(CCNC(=O)CCCc2nnc3n(CC(C)C)c(=O)c4sccc4n23)cc1	-3%	x	2%[59 µM]	34%	3%	x
